For experiment [1], the system named is Vero E6 infected with SARS-CoV-2. The experiment can be described thus: morphology score (similarity to uninfected cells); higher = more like uninfected cells. The conditions noted are these: 24 h.
The test system is the same in experiment [2]. Kind of experiment: SARS-CoV-2 infection rate relative to infected DMSO; higher = more infection, active = 60 or less. The conditions noted are these: 24 h.

`CC1(C)S[C@@H]2[C@H](NC(=O)[C@H](N)c3ccccc3)C(=O)N2[C@H]1C(=O)O` [ampicillin] (10 µM) yielded a morphology score in experiment [1] of 0.141. Moreover, in experiment [2], the SARS-CoV-2 infection rate was 102% (inactive).

The compound `CCCN(CCC)CCc1cccc2c1CC(=O)N2` [ropinirole] (10 µM) came in with a morphology score in experiment [1] of -0.139. The SARS-CoV-2 infection rate in experiment [2] was 112% (inactive).

On to `CC[N+](CC)(CC)CCC(O)(c1ccccc1)C1CCCCC1` (stereo unspecified) [tridihexethyl] (10 µM), for which the morphology score in experiment [1] is -0.09. Further, in experiment [2], the SARS-CoV-2 infection rate was 110% (inactive).

In turn, `C[N+]1(C)[C@@H]2C[C@@H](OC(=O)[C@H](CO)c3ccccc3)C[C@H]1[C@@H]1O[C@@H]12` [methscopolamine] (10 µM) returned a morphology score in experiment [1] of -0.0273. The SARS-CoV-2 infection rate in experiment [2] was 96% (inactive).

`NC(=O)c1cnc2[nH]ccc2c1N[C@@H]1[C@@H]2CC3C[C@H]1C[C@@](O)(C3)C2` (10 µM): the morphology score in experiment [1] turned out to be 0.174. Further, the SARS-CoV-2 infection rate in experiment [2] was 106% (inactive).

`Cc1[nH]c2ccc(Cl)cc2c1C1=CCNCC1` (10 µM) showed a morphology score in experiment [1] of 0.432. The SARS-CoV-2 infection rate in experiment [2] was 76% (inactive).

Compound `COC1(C2=NCCN2)COc2ccccc2O1` (stereo unspecified) (10 µM) displayed a morphology score in experiment [1] of 0.0681. In addition, the SARS-CoV-2 infection rate in experiment [2] is 92.5% (inactive).

Take `Cc1c(N(C)C)c(=O)n(-c2ccccc2)n1C` [amidopyrine] (10 µM): the morphology score in experiment [1] is -0.0419. For the same compound, the SARS-CoV-2 infection rate in experiment [2] is 110% (inactive).

(Values after the supplement of paper PMC13380429.)
